In the library only some 0.69% were active in any assay of this set; here they are far more common.
E coli growth-1: inhibitors of Escherichia coli growth | OD600, 23 h; stronger effect = lower value | OD600 absorbance (concentration not given with the values) | 330,000 compounds, 0.21% hits;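 active means OD600 absorbance below the run mean of sample wells minus 3.6 SD, in any replicate, cut at about 0.56 in these data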
phage Ecoli inh: E. coli growth loss with phage present; inhibition, % at 11.9 µM; 360,000 compounds, 0.26% hits; AID 651602; growth absorbance; in the data active means inhibition above about 11%
E coli growth-2: counter-screen for AddAB inhibitors: E. coli growth inhibition; E. coli V3065 growth, OD600 absorbance, 18 h; inhibition, % at 11.9 µM; 330,000 compounds, 0.27% hits; AID 449728;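 active means inhibition above the campaign's mean inhibition across all tested compounds plus 3 SD, cut at about 9.9% in these data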;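 further: uninfected addAB+ strain grown without phage in ampicillin broth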
Tat transport: inhibitors of E. coli Tat protein transport | 340,000 compounds, 0.036% hits | E. coli MC4100 TorA-mCherry Tat export, fluorescence | inhibition, % at 10 µM;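 active means mean replicate inhibition at least 50% and at least half of replicates individually reaching 50%; inconclusive means only one of the two criteria met; inactive means neither criterion met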;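 further: exported cargo escapes ClpAP degradation while cytoplasmic cargo is degraded and loses fluorescence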
AddAB inh: less growth of phage-infected E. coli with AddAB; E. coli expressing H. pylori AddAB, absorbance growth; 330,000 compounds, 0.29% hits; AID 435030; inhibition, % at 11.9 µM; in the data active means inhibition above about 12%
PfHsp90 yeast 2: growth inhibition of yeast expressing Plasmodium Hsp90. S. cerevisiae expressing PfHsp90, BacTiter-Glo ATP, 48 h; yeast lacking PDR1 and PDR3 efflux regulators. inhibition, % at 9.4 µM. 310,000 compounds, 0.32% hits. AID 504621;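 active means every replicate shows inhibition above about 80%, whatever the replicate mean, limit read from the data; inconclusive means mean inhibition reaches the set limit but some replicate falls short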
Each line names hits and unclear results; the compound was inactive in the other large screens; ! = repeats disagree.

COc1ccc2c(c1)OC[C@H]1[C@H]2N2C(=O)c3cc(OC)ccc3NC(=O)[C@@]2(C)[C@H]1c1ccccc1	PfHsp90 yeast 2 112.6 (no result: E coli growth-1)
O=C1C=CC(=O)N1c1ccc(OC(F)F)cc1	PfHsp90 yeast 2 127.1
O=C1Nc2ccc(Br)cc2/C1=C/C1CC=CCC1 (configuration not stated)	PfHsp90 yeast 2 103
Cc1ccc(N=c2ssnc2Cl)cc1	PfHsp90 yeast 2 93.1
O=C(NNc1nc2ccc(Cl)cc2s1)c1cc(-c2cccs2)nc2ccccc12	PfHsp90 yeast 2 103 (no result: E coli growth-1)
CCOC(=O)/C(=C\c1cccnc1)C(=O)c1cc(C(C)=O)c(Nc2ccccc2)s1	PfHsp90 yeast 2 103 (no result: phage Ecoli inh)
COc1cc(N=c2ssnc2Cl)c(OC)cc1Cl	PfHsp90 yeast 2 90.9!
COc1ccc(C(=O)CC(Nc2ccc([N+](=O)[O-])cc2)c2ccc(OC)cc2)cc1 (configuration not stated)	none
CN1C(=O)C2C(C3CC3)N3C(=O)CN(Cc4ccc(-c5ccccc5)cc4)C(=O)[C@@]3(C)C2C1=O (some centres not stated)	none (no result: phage Ecoli inh, E coli growth-2, Tat transport, AddAB inh, PfHsp90 yeast 2)
OCCNc1nc(Nc2ccc(Br)cc2)nc2ccccc12	E coli growth-1 0.404 (no result: Tat transport, PfHsp90 yeast 2)
O=C(Nc1nnc(-c2ccc3c(c2)CCCC3)o1)c1ccc(Cl)cc1Cl	PfHsp90 yeast 2 104.6
CCCC(=O)NC1=C(Cl)C(=O)c2ccccc2C1=O	PfHsp90 yeast 2 146.2 (no result: E coli growth-1, E coli growth-2, AddAB inh)
O=C(NN=Cc1ccc2c(c1)OCO2)c1ccc(Cn2cc([N+](=O)[O-])cn2)o1	none (no result: phage Ecoli inh, E coli growth-2, Tat transport, AddAB inh, PfHsp90 yeast 2)
COc1cccc(C(=O)Nc2nc(-c3ccccc3)c(-c3ccccc3)o2)c1	none
O=[N+]([O-])c1ccc(C=Nn2c(CO)nc3ccccc32)s1	none (no result: phage Ecoli inh, E coli growth-2, Tat transport, AddAB inh, PfHsp90 yeast 2)
Cc1cc(Cl)ccc1N=c1ssnc1Cl	PfHsp90 yeast 2 inconclusive
COc1cccc(CN2C(=O)C3Cc4c([nH]c5ccccc45)C(C)(C)N3C2=O)c1 (configuration not stated)	none (no result: phage Ecoli inh, E coli growth-2, Tat transport, AddAB inh, PfHsp90 yeast 2)
CCc1cccc2c(C(=O)COC(=O)c3ccccc3)c[nH]c12	E coli growth-1 0.09
COCCn1c(SCC(=O)NCc2ccc3c(c2)OCO3)nnc1-c1c[nH]c2ccccc12	phage Ecoli inh 93
O=C(NC(NC(=S)Nc1ccccc1O)C(Cl)(Cl)Cl)c1ccco1 (configuration not stated)	none
COc1ccc(C(Nc2cc(C)ccn2)c2ccc3ccc(C)nc3c2O)cc1 (configuration not stated)	none
O=C(O)COc1ccc(C=NO)cc1Br	none (no result: phage Ecoli inh, E coli growth-2, Tat transport, AddAB inh, PfHsp90 yeast 2)
Cc1ccc(Nc2nc(NCc3ccco3)c3ccccc3n2)cc1	E coli growth-1 0.411
Cc1cc(C(C)(C)CC(C)(C)C)ccc1OCCOCC[N+](C)(C)Cc1ccccc1	E coli growth-1 0.066, PfHsp90 yeast 2 113
O=C(Nc1nc(-c2ccccn2)cs1)C1COc2ccccc2O1 (configuration not stated)	PfHsp90 yeast 2 103.0
NC(CO)C(=O)NNCc1ccc(O)c(O)c1O (configuration not stated)	E coli growth-2 12.9 (no result: E coli growth-1)
Cc1nnc(N=c2ssnc2Cl)o1	PfHsp90 yeast 2 143.0 (no result: E coli growth-1)
COc1c(C=NNC(=O)[C@H]2C[C@@H]2c2ccccc2)c(CCN(C)C(C)=O)cc2c1OCO2	none (no result: phage Ecoli inh, E coli growth-2, Tat transport, AddAB inh, PfHsp90 yeast 2)
CCc1ccc(NC(=O)c2nc(S(=O)(=O)Cc3ccccc3)ncc2Cl)cc1	PfHsp90 yeast 2 98.9 (no result: E coli growth-1)
COC(=O)c1ccc(-n2c(C)cc(C=NNc3nc(C)cc(=O)[nH]3)c2C)cc1	none (no result: phage Ecoli inh, E coli growth-2, Tat transport, AddAB inh, PfHsp90 yeast 2)
COc1ccc2c(c1)OC[C@H]1[C@H]2N2C(=O)c3cc(Cl)ccc3NC(=O)[C@@]2(C)[C@H]1c1ccccc1	PfHsp90 yeast 2 active (no result: E coli growth-1, phage Ecoli inh)
N#Cc1ccccc1CSc1nc2ccsc2c(=O)n1Cc1ccccn1	none
O=C(Nc1nc(-c2ccccc2)c(-c2ccccc2)o1)c1ccc(F)cc1	PfHsp90 yeast 2 104.7
O=C(N/N=C\c1c(O)ccc2ccccc12)c1cncc(Br)c1	PfHsp90 yeast 2 107.1 (no result: E coli growth-1)
Cn1c(C=NNC(=O)c2ccccc2)nc2ccccc21	none (no result: phage Ecoli inh, E coli growth-2, Tat transport, AddAB inh, PfHsp90 yeast 2)
CNc1nc(NCc2ccccc2)c2ccccc2n1	E coli growth-1 0.482
CC(CC(=O)NC(C)(C)C)=NNC(=O)COc1ccc(C)cc1Br	none (no result: phage Ecoli inh, E coli growth-2, Tat transport, AddAB inh, PfHsp90 yeast 2)
Cc1ccc(-n2[nH]c(C)c(C=Nc3ccc(S(=O)(=O)Nc4nccs4)cc3)c2=O)cc1	AddAB inh 13 (no result: phage Ecoli inh, Tat transport, PfHsp90 yeast 2)
CCOc1ccc(C(=O)C(CN2CCOCC2)c2ccccc2)cc1 (configuration not stated)	none
Cc1ccc(C(=O)c2no[n+]([O-])c2C(=O)c2ccc(C)cc2)cc1	PfHsp90 yeast 2 128.1
CC(=O)c1ccc(NC(=O)c2ccc(NC(=O)c3ccco3)cc2)cc1	none (no result: phage Ecoli inh)
O=S(=O)(c1ccccc1)c1ccccc1C=NO	none (no result: phage Ecoli inh, E coli growth-2, Tat transport, AddAB inh, PfHsp90 yeast 2)
C/C(C=NNc1nc2ccccc2[nH]1)=C\c1ccccc1	E coli growth-1 0.51 (no result: phage Ecoli inh, E coli growth-2, Tat transport, AddAB inh, PfHsp90 yeast 2)
O=C(Nc1nc(-c2ccccn2)cs1)c1ccc(-c2ccccc2F)o1	PfHsp90 yeast 2 96.1
COc1ccc(O)c(-c2cc(-c3cccc(Br)c3)n[nH]2)c1	PfHsp90 yeast 2 94.4
O=C1c2ccccc2NC(c2ccc(-c3ccccc3F)o2)N1O (configuration not stated)	E coli growth-2 11.6 (no result: PfHsp90 yeast 2)
CN(C)c1ccc(O)c2c1CC1CC3C(N(C)C)C(=O)C(C(N)=O)=C(O)[C@]3(O)C(=O)C1=C2O (some centres not stated)	E coli growth-1 0.0715 (no result: phage Ecoli inh, E coli growth-2, Tat transport, AddAB inh, PfHsp90 yeast 2)
O=[N+]([O-])c1ccc(C=Nc2cccc3ccccc23)s1	E coli growth-1 0.51, PfHsp90 yeast 2 103 (no result: phage Ecoli inh)
O=C(COc1ccccc1[N+](=O)[O-])NN=Cc1ccc(O)cc1	none (no result: phage Ecoli inh, E coli growth-2, Tat transport, AddAB inh, PfHsp90 yeast 2)
O=C(NN=Cc1cc([N+](=O)[O-])ccc1O)c1cccc2cc[nH]c12	none (no result: phage Ecoli inh, E coli growth-2, Tat transport, AddAB inh, PfHsp90 yeast 2)
CC(C)(C)C1=CC(=O)C(=O)C(C(C)(C)C)=C1	PfHsp90 yeast 2 103.5 (no result: phage Ecoli inh)
O=C(N/N=C/c1cc(Cl)c(O)c(Cl)c1)c1cc2c(ccc3ccccc32)o1	PfHsp90 yeast 2 95 (no result: E coli growth-1)
COC(=O)c1ccc(NC(=O)c2nc(S(=O)(=O)Cc3cccc(C)c3)ncc2Cl)cc1	PfHsp90 yeast 2 109.0 (no result: E coli growth-1)
CC(C)NC(=O)Nc1ccc2c(c1)C(=O)N(C(C)CO)CC(C)C(CN(C)S(=O)(=O)c1cccs1)O2 (configuration not stated)	none (no result: phage Ecoli inh, E coli growth-2, Tat transport, AddAB inh, PfHsp90 yeast 2)
Cc1[nH]n(-c2ccc(Br)cc2)c(=O)c1C=Nc1ccc(S(=O)(=O)Nc2nccs2)cc1	none
OC(Cn1cncn1)(c1ccc(F)cc1)c1ccc(Cl)cc1 (configuration not stated)	PfHsp90 yeast 2 94
C#CCOCCOCCOCCNc1nc(N2CCN(C(=O)C(CCC(=O)O)n3cc(C(N)CCCCN)nn3)CC2)nc(N2CCN(C(=O)C(CCCCN)n3cc(C(N)C(C)CC)nn3)CC2)n1 (configuration not stated)	none (no result: phage Ecoli inh, E coli growth-2, Tat transport, AddAB inh, PfHsp90 yeast 2)
N#CC(C#N)=NNc1ccc([N+](=O)[O-])cc1	E coli growth-1 0.332
NC(=O)COc1ccc(C=NNC(=O)c2ccc(-c3ccccc3)cc2)cc1	none (no result: phage Ecoli inh, E coli growth-2, Tat transport, AddAB inh, PfHsp90 yeast 2)
O=C(COc1c(Br)cc(Br)c2cccnc12)N1CCc2ccccc2C1	E coli growth-1 0.439 (no result: phage Ecoli inh)
c1ccc(CNc2nc(N3CCN(Cc4ccccc4)CC3)nc3ccccc23)cc1	E coli growth-1 0.484 (no result: Tat transport, PfHsp90 yeast 2)
